Reference: PubChem BioAssay AID1460 (National Center for Advancing Translational Sciences (NCATS), 2008)
Out of some 270,000 compounds screened, about 5,800 (2.1%) were called active. Another 16% or so got no clear call; they are omitted. What follows is part of a selection rich in actives, with near analogues and random picks from the rest. A number with no mark means an inactive call. Calls follow the shape of the dose curve; as a rule, active = well fitted inhibition curve with a large enough effect; inconclusive = small, poorly fitted or top-dose-only effect; inactive = flat fitted curve, though single readings scatter.

target: Microtubule-associated protein tau (Homo sapiens) (UniProt P10636); test: qHTS for Inhibitors of Tau Fibril Formation, Thioflavin T Binding; details: recombinant tau K18 P301L (four-repeat tau fragment), heparin-induced fibrillization, ThT fluorescence; series mostly up to 57.4 µM; activity, negative = inhibition: at the top concentration; also: nearly all actives have a fitted effect of over 55% in size
Sequence (P10636 561-689 P618L limits assumed): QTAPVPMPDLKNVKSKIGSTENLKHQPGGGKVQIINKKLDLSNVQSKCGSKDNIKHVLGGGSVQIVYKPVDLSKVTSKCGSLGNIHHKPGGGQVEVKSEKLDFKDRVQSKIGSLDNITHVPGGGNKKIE
Description: NIH Molecular Libraries Probe Production Network [MLPCN]
NIH Chemical Genomics Center [NCGC]
Assay Provider: Carlo Ballatore, University of Pennsylvania
The microtubule-associated protein tau is an abundant protein in the axons of neurons that stabilizes microtubules. With its ability to modulate microtubule dynamics, tau contributes directly or indirectly, to key structural and regulatory cellular functions. Particularly important is the influence tau exerts on axonal transport, which allows signaling molecules, trophic factors and other essential cellular constituents to travel along the axons. Under pathological conditions, tau becomes sequestered into insoluble aggregates called neurofibrillary tangles. This phenomenon is believed to have pathological consequences by promoting axonal transport deficits that ultimately lead to synaptic dysfunction and neuronal loss. To identify inhibitors of tau aggregation, a heparin-induced tau fibril formation assay was used that employed a recombinantly expressed fragment of tau, K18 (Q242-E372), bearing a P301L mutation (Gustke et al. 1994; Hong et al. 1998). This assay monitors tau fibrillization by Thioflavin T (ThT) fluorescence.
Gustke, N., B. Trinczek, et al. (1994). "Domains of tau protein and interactions with microtubules." Biochemistry 33(32): 9511-22.
Hong, M., V. Zhukareva, et al. (1998).
Li, W. and V. M. Lee (2006).
von Bergen, M., S. Barghorn, et al. (2001). "Mutations of tau protein in frontotemporal dementia promote aggregation of paired helical filaments by enhancing local beta-structure." J Biol Chem 276(51): 48165-74.
NCGC Assay Protocol Summary:
For screening, 2 uL/well human K18 P301L (15 uM unlabeled and 0.24 uM Alexa 594-labeled tau, final concentrations) in reagent buffer (100 mM sodium acetate pH 7) was dispensed into black solid 1536-well plates (Grenier) using a solenoid-based dispenser. Following transfer of 23 nL compound or DMSO vehicle by a pin tool, 2 uL/well heparin (20 uM final concentration) in reagent buffer was added and the plate centrifuged 15 s at 1000 RPM. Plates were incubated 6 hr at 37 C and then 1 uL/well ThT (30 uM final concentration) was added. After a 1 hr ambient incubation, the plates were read by an Envision (Perkin Elmer) to monitor ThT fluorescence (450/8 nm excitation and 510/23 nm emission).
Keywords: NIH Roadmap, MLPCN, MLI, MLSMR, NCGC, qHTS, tau, tauopathies, Alzheimer's disease, fibril, neurodegeneration, aggregation
% is scaled to controls: 0 for no effect and ±100 for the full control effect; potency is read from the fitted curve at half-maximal effect.

SMILES	activity, negative = inhibition	Potency
Cc1ccc(NC(=O)C(=O)NCC(c2cccnc2)N2CCOCC2)cc1 (configuration not stated)	-11.6%	–
CNC(=O)c1ccc(-c2nc(CN3CCc4ccccc43)c(C)o2)cc1	-12.5%	–
O=C(Nc1cc(S(=O)(=O)N2CCOCC2)ccc1Cl)c1cc(=O)c2ccccc2o1	1.79%	–
O=C(Cc1ccccc1)Nc1sc2c(c1C(=O)Nc1ccc(Br)cc1)CCC2	-1.03%	–
COc1cc(/C=N\NC(=O)c2nonc2N)c(OC)cc1Br	-11.8%	–
CN(C)c1ccc(-n2cccc2/C=C2/SC(=Nc3ccc(F)cc3)NC2=O)cc1	-15.4%	–
CCN(CC)C(=O)CSC(Nc1cccc(F)c1)=C(C#N)C#N	–	28.2 µM (active)
COc1ccc(-c2nc(SCC(=O)N3CCCCC3C)n[nH]2)cc1 (configuration not stated)	-11.1%	–
COCCNc1ncnc2c1c(-c1ccccc1)cn2-c1ccc(C)c(Cl)c1	-15.6%	–
COc1cc(C2C(C(=O)OCCC#N)=C(C)NC3=C2S(=O)(=O)c2ccccc23)cc(OC)c1OC (configuration not stated)	1.33%	–
COc1ccccc1CC(=O)Nc1ccc([N+](=O)[O-])cc1OC	-15.6%	–
COc1cccc(-n2c(=O)c3c(C)c(C(=O)N(C)C)sc3n(Cc3cccc(C)c3)c2=O)c1	-11%	–
CCN(CC)c1ccc(NC(=O)CN2C(=O)c3cccnc3Oc3ccc(Cl)cc32)c(C)c1	-3.19%	–
CC(=O)N(C)c1ccc(NC(=O)C(F)(F)F)cc1	-4.07%	–
CCCCc1nn2c(=O)cc(COC(=O)c3ccc(NC(=O)c4ccccc4C)cc3)nc2s1	-1.76%	–
CCn1c(-c2cc(OC)ccc2OC)csc1=Nc1c(C)n(C)n(-c2ccccc2)c1=O	-0.49%	–
CCOC(=O)c1csc(NC(=O)Nc2cccc(OC)c2)n1	3.55%	–
COc1ccc(CCNc2nc(-c3ccc(Cl)cc3)cc(C(F)(F)F)n2)cc1OC	-16.6%	–
O=C(NC1CC1)c1ccc2c(c1)NC(=O)c1ccccc1S2	-6.02%	–
Cc1ccc(C(=O)NC(=S)Nc2ccccc2C)cc1	1.33%	–
Oc1ccccc1N1CCN(C(=S)NCc2ccccc2)CC1	-17.4%	–
O=C(Nc1nc2cc3c(cc2s1)OCCO3)c1cccc(S(=O)(=O)N2CCOCC2)c1	-8.31%	–
Cc1cccc(C2C3=C(CCCC3=O)N=C3c4ccccc4C(=O)C32)c1 (configuration not stated)	–	14.1 µM (active)
CCOC(=O)c1c(NC(=O)c2ccc(S(=O)(=O)N3CCCC(C)C3)cc2)sc2c1CCN(C(C)C)C2 (configuration not stated)	-15.9%	–
COc1ccc(NC(=O)CCNS(=O)(=O)c2ccc3c(c2)CCCC(=O)N3)cc1Cl	-6.94%	–
Cc1cccc(-c2nc(SCC(=O)Nc3cc(C)on3)c3c(=O)n(C)c(=O)n(C)c3n2)c1	-3.19%	–

SMILES	activity, negative = inhibition	Potency
CC(C)NC(=O)C(=O)N/N=C/c1ccco1	-18.5%	–
COc1cc(C(=O)NCCS(=O)(=O)N2CCN(c3ccccc3)CC2)cc(OC)c1OC	3.32%	–
CCOc1ccc(/C=N/NC(=O)C(C)Sc2ccccn2)cc1OCC (configuration not stated)	-11%	–
COc1ccc(NC(=O)CCCc2nnc3n(CCC(C)C)c(=O)c4sccc4n23)c(OC)c1	-4.84%	–
CCOC(=O)Cn1c(=O)n(-c2ccccc2OC)c2nc(-c3cccc(F)c3)nc(C(N)=O)c21	-5.02%	–
Cc1ccc(NC(=O)CN2CCC(C(N)=O)CC2)cc1[N+](=O)[O-]	1.4%	–
CCCc1nn2c(=O)cc(COC(=O)c3ccc(NC(=O)COc4ccc(F)cc4)cc3)nc2s1	3.87%	–
CCOC(=O)c1c(-c2cccc(C)c2)csc1NC(=O)c1c(-c2ccccc2)noc1C	4.1%	–
O=C(Nc1nc(-c2ccncc2)cs1)C1COc2ccccc2O1 (configuration not stated)	–	28.2 µM (active)
COc1ccc(C2=NN(c3ccccc3)C(c3cccs3)C2)cc1 (configuration not stated)	-9.36%	–
CCOC(=O)C1=C(C)NC(=O)NC1c1ccccc1 (configuration not stated)	-5.11%	–
COc1cc(C(=S)NCc2ccccc2)cc(Br)c1O	–	35.5 µM (active)
CCc1ccc(NC(=O)c2nn(-c3ccc(C)cc3)c(=O)n(C)c2=O)cc1	-10.4%	–
CCOc1ccc(NC(=O)c2cn(C3CCCCC3)c(=O)c3c2c2ccccc2n3C)cc1	-9.2%	–
CCOc1ccc2nc(N3CCCC(C(=O)Nc4cc(C)ccc4C)C3)sc2c1 (configuration not stated)	-8.84%	–
Cc1ccccc1CNC(=O)CCCn1nc(C)c2sc3ccccc3c2c1=O	11.6%	–
CC1CN(C(=O)N2CCC(C(=O)NCc3ccco3)CC2)c2cc(Cl)ccc2O1 (configuration not stated)	–	31.6 µM (active)
CC(C)CC(=O)NCC(c1ccc2c(c1)OCO2)N1CCN(c2ccc(F)cc2)CC1 (configuration not stated)	-1.35%	–
COc1ccccc1N=Cc1c(O)c2ccccc2oc1=O	-10.1%	–
CCc1ccccc1NC(=O)CSc1nnc(-c2ccccc2)c(-c2ccccc2)n1	-10.8%	–
CCc1ccc(S(=O)(=O)n2ccnc2)cc1	13%	–
COc1ccccc1OCC(=O)Nc1nnc2n1CCS2	-8.04%	–
COc1ccc(Cn2ccn(CC(=O)Nc3cc(C)ccc3C)c(=O)c2=O)cc1	-16.1%	–
COC(=O)c1cc(NC(=O)c2sc3ccccc3c2Cl)cc(C(=O)OC)c1	-2.46%	–
COc1cc(NC(=O)C2CCN(c3cnccn3)CC2)cc(OC)c1	0.931%	–
COC(=O)C1=C(C)N(C(C)c2ccccc2)C(=O)/C1=C\c1ccco1 (configuration not stated)	–	22.4 µM (active)

SMILES	activity, negative = inhibition	Potency
O=C(Cn1c(-c2cccs2)cc2ccccc21)NCCc1ccc(Cl)cc1	1.45%	–
Cc1cc(C)c([N+](=O)[O-])cc1-c1ccc(/C=N/NC(=O)c2nonc2N)o1	–	5.01 µM (active)
Cc1nc2cc(NC(=O)CSc3nc4c(C)cccc4cc3C#N)ccc2s1	-13.9%	–
CCN(Cc1ccccc1)C(=O)c1cn(-c2cccc(OC)c2)c(=O)c2ccccc12	-12%	–
Cc1ccc(Cc2nc3ccccc3nc2SCC(=O)Nc2cccc(C(F)(F)F)c2)cc1	2.29%	–
Cc1ccc(C)c(Oc2c(C(F)(F)F)oc3c(CN4CCN(C)CC4)c(O)ccc3c2=O)c1	5.1%	–
COC(=O)c1sc(=S)n(-c2ccccc2)c1N	-17%	–
Cc1ccc(Cl)cc1NC(=O)CCC(=O)N1CC(C)Sc2ccccc21 (configuration not stated)	-16.2%	–
COc1cc(OC)nc(NC(=O)CCl)n1	4.78%	–
O=C(N/N=C/c1ccc2c(c1)OCO2)c1ccc(Cn2cc([N+](=O)[O-])cn2)o1	-0.161%	–
COc1ccc(C)cc1NC(=O)C(=O)NCCc1sc(-c2cccc(C)c2)nc1C	-12.3%	–
O=C(Nc1nc2ccccc2s1)c1ccc2c(c1)OCO2	-0.597%	–
CN(C)N=Nc1ccc2nc[nH]c2c1	–	4.47 µM (active)
CCOc1ccccc1N=C1NC(=O)CS1	-1.39%	–
COc1cc2c(cc1OC)C(COc1ccc(F)cc1)N(C(=O)c1ccccc1F)CC2 (configuration not stated)	-8.13%	–
Cc1coc2c(O)cc3c(c12)OC1(N2CCCCC2)C(=O)NCCCC31 (configuration not stated)	–	15.8 µM (active)
COc1ccc(-c2nn3c(=O)cc(CN4CCN(C(=O)c5ccc(OC)c(OC)c5)CC4)nc3s2)cc1	-16.3%	–
CCc1cccc(C)c1Nc1c(-c2ccc(N(C)C)cc2)nc2ncccn12	–	14.1 µM (active)
CN1c2ccc(Cl)cc2-c2nc(SCC(=O)Nc3cc(F)ccc3F)ncc2S1(=O)=O	4.12%	–
CCOc1ccc(NC(=O)c2cc(S(=O)(=O)N3CCCC3)c[nH]2)cc1	-8.62%	–
C/C(=N\Nc1cccc(C(=O)O)c1)c1ccc2c(c1)Nc1ccccc1S2	–	5.01 µM (active)
CCc1ccc(/C=C2\SC(N3CCOCC3)=NC2=O)cc1	-5.76%	–
COC(=O)C1=C(C)N(c2ccc(Br)cc2)C(=O)/C1=C\c1ccco1	3.15%	–
CCn1cc(C(=O)OCC(=O)Nc2cc(C)cc(C)c2)c(=O)c2ccc(C)nc21	-9.74%	–
CCCOc1ccc(NC(=O)CC2C(=O)N(c3ccccc3)C(=O)N2Cc2ccco2)cc1 (configuration not stated)	-1.41%	–
COc1ccc2[nH]c3c(c2c1)CCN(C(=O)CCC1CCCC1)C3c1ccc(F)cc1 (configuration not stated)	-10%	–

SMILES	activity, negative = inhibition	Potency
CCCOc1cccc(C(=O)Nc2cccc(NC(=O)c3ccc(C(C)(C)C)cc3)c2)c1	-1.73%	–
O=C(N/N=C/c1ccc(Cl)cc1)c1nc2ccc([N+](=O)[O-])cc2c(=O)[nH]1	–	15.8 µM (active)
CN(C)c1ccc(/C=C/C(=O)c2ccc(O)cc2)cc1[N+](=O)[O-]	–	4.47 µM (active)
Cc1ccc(C2C3=C(Nc4[nH]n(-c5ccccc5)c(=O)c42)c2ccccc2C3=O)cc1 (configuration not stated)	–	7.94 µM (active)
COc1cccc(NC(=O)N(Cc2cn(C)c3ccccc23)C2CCCCCC2)c1	-18.6%	–
Cc1ccc(S(=O)(=O)c2ccc(Oc3ccccc3)cc2)cc1	-5.65%	–
O=C(CSc1nnc(-c2ccccc2F)o1)Nc1cccc(C(F)(F)F)c1	-3.91%	–
CSc1ccc(C2C(C(=O)Nc3ccccc3)=C(C)Nc3nc4ccccc4n32)cc1 (configuration not stated)	17.8%	–
COc1ccc(CCNC(=O)c2ccc3c(c2)sc2nc(-c4ccc(C)cc4)cn23)cc1OC	16.4%	–
CCOc1ccc(/C=N/NC(=O)CSc2ccccn2)cc1O	-6.19%	–
Cc1ccccc1-n1c(C)cc(/C=C2\NC(=O)NC2=O)c1C	-0.6%	–
COc1cc(OC)c(NC(=O)c2nc(-c3ccncc3)no2)cc1Cl	15.5%	–
COc1cccc(N2CCN(S(=O)(=O)c3ccc4c(c3)CCCN4C(C)=O)CC2)c1	-2.31%	–
O=C(Nc1ccc(F)cc1)N1CCN(c2ccc(F)cc2)CC1	-16.9%	–
Cc1ccc(NC(=O)Nc2ccccc2)c(Br)c1	0.764%	–
COc1cc(NC(=O)c2cc(C3CC3)nc3c2c(C)nn3-c2ccccc2)cc(OC)c1	-5.05%	–
Oc1c(C(c2ccccc2Cl)N2CCOCC2)sc2nc(-c3ccco3)nn12 (configuration not stated)	-12.2%	–
CCCOc1ccc(Cn2c(O)cc(=O)[nH]c2=O)cc1	–	25.1 µM (active)
O=C(Nc1ccc2nc(SCCOc3ccccc3Cl)sc2c1)c1ccco1	5.98%	–
COc1ccc(CCNC(=O)CCCn2c(=O)c3ccccc3n(Cc3ccc(F)cc3Cl)c2=O)cc1OC	-15.2%	–
COC(=O)c1[nH]c2ccccc2c1NS(=O)(=O)c1ccc(OC)cc1OC	-2.82%	–
CCOc1ccc(CNC(=O)c2ccc3nc(CC)c(CC)nc3c2)cc1OC	0.219%	–
Cc1ccc(N=Nc2c(C)[nH]n(-c3ccccc3)c2=O)cc1	0.0892%	–
CC(=O)c1cc(-c2ccccc2)[nH]c1N1CCCC1	–	14.1 µM (active)
